PME-1 primary: blocks human protein phosphatase methylesterase 1. recombinant PME-1, FP-Rh probe fluorescence polarization. Q9Y570. AID 2130. 320,000 tested, 0.53% active. inhibition, % at 5.9 µM;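 active means inhibition above the campaign mean of all compounds plus 3 SD, cut at about 26% in these data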;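 further: competitive labeling of PME-1 active site by serine hydrolase directed probe; inhibitors block probe labeling so polarization falls and inhibition rises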
MEX-5 binding: C. elegans MEX-5 TCR-2 RNA binding activity | Q9XUB2 | MEX-5/FITC-TCR2 RNA binding, fluorescence polarization; stronger effect = lower value | activity score (negative = inhibition of binding), % at 10 µM | 300,000 tested, 0.38% active | AID 1832;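 active means inhibition past about -25% in most replicates, and total fluorescence under double the plate's negative control median, limit read from the data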
Fam108B counter: Fam108B inhibition, counter-screen for RBBP9 inhibitors | 300,000 tested, 0.33% active | inhibition, % at 9.51 µM | recombinant Fam108B, FP-Rh probe fluorescence polarization | AID 1947;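 active means inhibition above the screen mean inhibition plus 3 SD, computed separately per campaign, cut at about 18% in these data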;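 further: inhibitors lower polarization as less probe binds the enzyme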
LYPLA2 inh: counter-screen for PME1 inhibitors: inhibitors of human LYPLA2; recombinant LYPLA2, FP-Rh probe fluorescence polarization; 320,000 tested, 0.38% active; inhibition, % at 5.9 µM;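 active means inhibition above the screen-wide mean plus 3 SD, limit set per campaign, cut at about 26% in these data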
PREPL inh: inhibitors of human prolyl oligopeptidase-like enzyme PREPL. Q4J6C6. recombinant PREPL, fluorescence polarization activity-based probe. inhibition, % at 5.96 µM. 320,000 tested, 0.68% active; in the data active means inhibition above about 43%
Target sequence (Q4J6C6 whole entry, looked up): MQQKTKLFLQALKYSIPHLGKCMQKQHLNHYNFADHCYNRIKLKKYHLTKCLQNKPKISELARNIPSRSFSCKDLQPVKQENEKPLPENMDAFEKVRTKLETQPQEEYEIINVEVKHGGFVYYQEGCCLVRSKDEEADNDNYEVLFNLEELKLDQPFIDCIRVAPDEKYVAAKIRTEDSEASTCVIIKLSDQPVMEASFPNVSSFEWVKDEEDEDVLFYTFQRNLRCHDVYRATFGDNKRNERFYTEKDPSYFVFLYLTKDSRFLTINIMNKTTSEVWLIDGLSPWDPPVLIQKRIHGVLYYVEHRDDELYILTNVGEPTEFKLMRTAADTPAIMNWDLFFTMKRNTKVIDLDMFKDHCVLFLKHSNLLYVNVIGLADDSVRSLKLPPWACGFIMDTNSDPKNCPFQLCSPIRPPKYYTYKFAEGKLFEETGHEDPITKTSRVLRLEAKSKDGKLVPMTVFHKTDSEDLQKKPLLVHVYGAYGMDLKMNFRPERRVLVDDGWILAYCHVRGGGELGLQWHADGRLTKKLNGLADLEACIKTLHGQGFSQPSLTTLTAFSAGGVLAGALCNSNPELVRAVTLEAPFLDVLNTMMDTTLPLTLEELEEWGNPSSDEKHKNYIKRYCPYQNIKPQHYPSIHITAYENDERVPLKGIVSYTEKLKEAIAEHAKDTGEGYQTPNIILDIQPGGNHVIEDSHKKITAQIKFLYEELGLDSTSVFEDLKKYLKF
LYPLA1 counter: counter-screen for PME1 inhibitors: inhibitors of human LYPLA1 | O75608 | 320,000 tested, 0.16% active | inhibition, % at 5.9 µM | recombinant LYPLA1, FP-Rh probe fluorescence polarization | AID 2174;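 active means inhibition above the mean of all tested compounds plus 3 SD, set per campaign, cut at about 14% in these data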;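 further: inhibitors block serine hydrolase probe labeling of LYPLA1 so polarization falls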
LYPLA2 conf: counter-screen for PME1 inhibitors: confirmation of human LYPLA2 inhibitors; shares compounds with LYPLA2 inh; recombinant LYPLA2, FP-Rh probe fluorescence polarization; inhibition, % at 5.9 µM; 1,100 tested, 72% active;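 active means mean inhibition across replicates above the hit cutoff set in the primary screen, cut at about 26% in these data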;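 further: blocked labeling of the enzyme by serine hydrolase FP-Rh probe lowers polarization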
LYPLA2 gel ABPP: inhibitors of human LYPLA2 | 150 tested, 30% active | inhibition, % at 20 µM | rhLYPLA2 in mouse brain proteome, gel ABPP FP-Rh | shares compounds with LYPLA2 inh | AID 652029;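 active means inhibition of LYPLA2 enzyme probe labeling above about 50%, limit read from the data; inactive means inhibition below that limit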;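 further: loss of FP-Rh probe labeling of the LYPLA2 gel band measured as band density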
Large screens that a line does not name were inactive (follow-up assays come after a bar, where shown). The list is not random: actives were taken first. Their share in the collection is about 1.6%.

O=c1c(O)c(-c2ccccc2)oc2cc(O)cc(O)c12	none (no result: PME-1 primary, MEX-5 binding, Fam108B counter, LYPLA2 inh, LYPLA1 counter)
COc1cc(/C=N/NC(=O)c2cccc3ccccc23)cc(OC)c1OC	none
C(=N\n1cnnc1)/c1cccc(OCCOc2ccccc2)c1	none
COc1ccc(N=C2SC(C(=O)Nc3ccc4c(c3)OCO4)CC(=O)N2C)cc1 (stereo not drawn)	LYPLA2 inh 52.6 | LYPLA2 conf 39.2
CC1CN(Cc2nc3c(c(=O)[nH]c(=O)n3C)n2CCN2CCOCC2)CC(C)O1 (stereo not drawn)	none
Cc1cc(-c2ccccc2)nc(N/N=C/c2ccccc2)n1	none
O=[N+]([O-])c1ccc(Oc2cccc(C(F)(F)F)c2)nc1	LYPLA2 inh 41.4 | LYPLA2 conf 75.4 | LYPLA2 gel ABPP inactive
O=C(CSc1ccccc1)N1CCCC(N2CCN(c3ccc(F)cc3)CC2)C1 (stereo not drawn)	none
O=C(/C=C\Nc1ccc(S(=O)(=O)Nc2ncccn2)cc1)c1cccc2ccccc12	none
Cc1ncoc1C(=O)N1CCc2c([nH]c3ccccc23)C1C1CCCCC1 (stereo not drawn)	none
O=C(COC(=O)c1cncc(Br)c1)NCc1ccc(Cl)cc1	LYPLA2 inh 27.0 | LYPLA2 conf inactive
CN(C)S(=O)(=O)c1ccc(C(=O)Nc2cccc(S(=O)(=O)NC3=NCCC3)c2)cc1	none
Cc1cc(OCC(=O)Nc2ccc(CN3CCOCC3)cc2)c2c(C)c(C)c(=O)oc2c1	LYPLA2 inh 30.5 | LYPLA2 conf 36.0
COc1ccc(-c2nnc(SCC(=O)N3CCCc4ccccc43)o2)cc1OC	none
CCOCCCNC(=O)C1CC(=O)N(CCc2ccc(C)cc2)C1 (stereo not drawn)	none
CCCCCCOc1ccc(OC(=O)c2ccncc2)cc1	LYPLA2 inh 47.3 | LYPLA2 conf 56.2
N#Cc1ccc(CN2CCN(C(=O)Cn3nc(C(N)=O)c4ccccc4c3=O)CC2)cc1	LYPLA2 inh 29.3 | LYPLA2 conf inactive
CC(=O)N1CCN(c2ccc(NC(=O)c3ccc(C)cc3)cc2)CC1	none
Cc1cccc(C)c1NC(=O)CN(C)C(=O)c1ccccc1C(=O)N(C)Cc1ccccc1	none
COc1ccc2c(c1)C(=O)[C@@H](O)[C@H](c1ccc(OC)c(Br)c1)O2	LYPLA2 inh 70.2 | LYPLA2 conf 70.5 | LYPLA2 gel ABPP 63.0
COC(=O)c1ccc(CNC(=O)c2cc(COc3cncc(Cl)c3)on2)cc1	LYPLA2 inh 34.9 | LYPLA2 conf 35.2
CCN=C1SC(C(=O)Nc2cccc(Br)c2)CC(=O)N1CC (stereo not drawn)	LYPLA2 inh 26.4 | LYPLA2 conf 25.9
CN(C(=O)c1ccc(NC(=O)Cc2cccc(NC(=O)C3CCCN(C(=O)CCc4ccccc4)C3)c2)cc1)C1CCCC1 (stereo not drawn)	none (no result: MEX-5 binding, Fam108B counter)
Cc1cc2c(NC(=O)CC(C)(C)CC(=O)O)cccc2nn1	none
O=[N+]([O-])c1ccccc1S(=O)(=O)N(CC1CO1)c1ccccc1 (stereo not drawn)	none
CCOC(=O)c1ccc(OCc2c(C)noc2C)cc1	none
COc1ccc(N2CCN(C(=O)c3ccc(S(=O)(=O)NCc4ccco4)cc3)CC2)cc1	LYPLA2 inh 31.9 (no result: MEX-5 binding, Fam108B counter) | LYPLA2 conf 38.3
CCn1nc(C)cc1C(=O)N1CCCC(N2CCN(c3cccc(Cl)c3)CC2)C1 (stereo not drawn)	LYPLA2 inh 45.9 | LYPLA2 conf 46.5
CC1CN(C(=O)CCC(=O)N2CCN(c3cccc(C(F)(F)F)c3)CC2)c2ccccc2O1 (stereo not drawn)	LYPLA2 inh 59.3 | LYPLA2 conf 59.1 | LYPLA2 gel ABPP inactive
COc1ccc(OC)c(-c2cc(C(=O)Nc3c(C)nn(Cc4ccccc4Cl)c3C)no2)c1	LYPLA2 inh 39.5 | LYPLA2 conf 28.6
O=[N+]([O-])c1ccc(CN2CCOCCOCCN(Cc3ccc([N+](=O)[O-])cc3)CCOCC2)cc1	LYPLA2 inh 37.2 | LYPLA2 conf inactive
O=C(CCNS(=O)(=O)c1cccs1)N1CCN(c2cccc(C(F)(F)F)c2)CC1	LYPLA2 inh 36.8 (no result: MEX-5 binding, Fam108B counter) | LYPLA2 conf 28.0
OCCN1CCN(c2ncnc3c2sc2nc(N4CCOCC4)c4c(c23)CCC4)CC1	none
COc1ccc(N2CCN(C(=O)c3ccc4c(c3)CCN4S(=O)(=O)c3ccccc3)CC2)cc1	LYPLA2 inh 34.6 | LYPLA2 conf 41.5
CC(=O)Nc1ccc(C=NNc2ccc(S(=O)(=O)Nc3ccccc3C(=O)O)cc2[N+](=O)[O-])cc1	none (no result: PME-1 primary, MEX-5 binding, Fam108B counter, LYPLA2 inh, LYPLA1 counter)
Cc1cc(C)c(S(=O)(=O)N2CCC(C(=O)NCc3ccc(Cl)cc3Cl)CC2)c(C)c1	none
O=C(Cn1nc(CNc2ccc(Cl)cc2)[n+]2c1CCCCC2)c1ccc(Br)cc1	none
COc1ccc(OC)c(-c2cc(C(=O)Nc3c(C)nn(Cc4ccccc4C)c3C)no2)c1	LYPLA2 inh 63.7 | LYPLA2 conf 54.6 | LYPLA2 gel ABPP 50.0
OCc1nc2nc(Cl)c(Cl)nc2[nH]1	none
CC(C)N1CCc2c(sc(NC(=O)c3ccc(C(=O)c4ccccc4)cc3)c2C(N)=O)C1	LYPLA2 inh 26.0 | LYPLA2 conf 31.4
CC(=O)Nc1nnc(SCC(=O)NCc2ccc3c(c2)OCO3)s1	none
O=C1CSC(c2ccccn2)N1c1ccc(Br)cc1 (stereo not drawn)	none
COc1ccc(/C=N/NC(=O)c2cnccn2)cc1O	none
CCCCOc1ccc2c(C)cc(=O)oc2c1OCCCC	none
Cc1cc(OCC(=O)Nc2ccc(CN3CCOCC3)cc2)c2c(C)cc(=O)oc2c1	LYPLA2 inh 42.8 | LYPLA2 conf 48.0
COc1cc(-c2c(C#N)c(N)nc(SCc3ccncc3)c2C#N)cc(OC)c1OC	LYPLA2 inh 35.1 | LYPLA2 conf 29.0
COc1ccc(OCC(O)CNc2ccc(Br)cc2)cc1 (stereo not drawn)	none
CCn1cnc2sc(C(=O)Oc3cccc(C)c3)c(C)c2c1=O	LYPLA2 inh 27.7 | LYPLA2 conf 36.2
C=CCc1c(C)nc(-c2ccccc2)nc1N/N=C(\C)c1ccc(N)cc1	none
Cc1ncc([N+](=O)[O-])n1CC(=O)Nc1ccc(F)c(F)c1	LYPLA2 inh 66.6 | LYPLA2 conf 59.8 | LYPLA2 gel ABPP inactive
Cc1cc2c(NC(=O)Nc3ccc(F)cc3)cccc2nn1	LYPLA2 inh 44.1 | LYPLA2 conf 54.0 | LYPLA2 gel ABPP inactive

Source: PubChem BioAssay (several laboratories)
